Bioassay records (PubChem)
A selection: hits, their analogues and other compounds. The true share with any hit is near 2.8%.
Calpain2 inh – inhibitors of pig calpain II, primary screen, biochemical, fluorogenic peptide substrate, 1536-well | inhibition, % at 16 µM | AID 1236, 2008 | purified calpain II, 30 min | 220,000 compounds, 0.37% hits;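 active means inhibition above about 50%, limit read from the data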
zVAD death inh – inhibitors of zVAD-triggered necroptosis, primary screen, L929 cells | L929 zVAD necroptosis rescue, ATP luminescence, 24 h; with zVAD 60 µM | AID 1377, 2008 | 220,000 compounds, 0.38% hits | viability rescue, % at 10 µM;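 active means activation, scaled between plate controls, above about 75%, limit read from the data; inactive means activation under that limit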;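 further: 0% = zVAD with DMSO and 100% = DMSO alone without zVAD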
Mcl1-Bid inh – Mcl-1/Bid binding inhibitors, primary screen, biochemical, TR-FRET, 1536-well; 220,000 compounds, 0.97% hits; TR-FRET Mcl-1/Bid-Dy647 peptide binding; inhibition, % at 21.7 µM; Induced myeloid leukemia cell differentiation protein Mcl-1 (Homo sapiens), Q07820;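 active means compounds that cut the binding signal by more than half at the single screening dose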;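 further: His-tagged Mcl-1 with europium anti-His antibody binding Bid BH3 peptide; 0% = Mcl-1 plus peptide wells and 100% = peptide-only wells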
Target sequence (Q07820 whole entry, looked up): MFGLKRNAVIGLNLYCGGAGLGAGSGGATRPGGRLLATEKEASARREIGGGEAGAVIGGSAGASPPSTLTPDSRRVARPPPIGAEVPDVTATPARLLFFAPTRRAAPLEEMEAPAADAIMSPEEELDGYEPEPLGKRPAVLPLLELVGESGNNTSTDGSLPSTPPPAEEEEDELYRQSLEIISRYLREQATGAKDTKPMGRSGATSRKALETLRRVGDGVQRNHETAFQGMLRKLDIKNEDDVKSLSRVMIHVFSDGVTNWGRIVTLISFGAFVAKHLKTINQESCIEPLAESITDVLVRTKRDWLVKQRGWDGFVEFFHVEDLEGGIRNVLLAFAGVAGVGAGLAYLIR
Mcl1-Noxa inh – Mcl-1/Noxa binding inhibitors, primary screen, biochemical, TR-FRET, 1536-well; TR-FRET Mcl-1/Noxa peptide binding, 2 h; inhibition, % at 21.7 µM; 220,000 compounds, 1.5% hits; Induced myeloid leukemia cell differentiation protein Mcl-1 (Homo sapiens), Q07820;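 active means compounds that cut the protein-peptide binding signal by more than 50% relative to plate controls in a single-dose test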;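 further: His-tagged Mcl-1 with rhodamine Noxa BH3 peptide and terbium anti-His antibody; 0% = Mcl-1 plus Noxa peptide wells and 100% = peptide-only wells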
Mcl-1 Bim block – inhibitors of Bim peptide binding to Mcl-1, primary screen, biochemical, bead-based flow cytometry, multiplex. Induced myeloid leukemia cell differentiation protein Mcl-1 (Homo sapiens), Q07820. Bim peptide-Mcl-1 binding. inhibition, % at 10 µM. 190,000 compounds, 0.1% hits. AID 1009, 2008; in the data active means inhibition above about 40%;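 further: 0% = no compound tracer wells and 100% = peptide blocker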
TNF necrop inh – inhibitors of TNF-alpha triggered necroptosis, primary screen, cell-based, Jurkat FADD-/-, single concentration; Jurkat FADD-/- TNF necroptosis rescue, ATP luminescence, 24 h; 0 = TNF only, 100 = no-TNF cells; activation (protection from cell death), % at 10 µM; 220,000 compounds, 0.068% hits; AID 463075, 2010;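 active means activation, meaning protection from cell death, of at least 50% relative to plate controls; inactive means activation below 50%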;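 further: necroptosis triggered by 40 ng/mL TNF-alpha added together with compound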
Active calls of the source: *; i = inactive; x = no result given.

SMILES	Calpain2 inh	zVAD death inh	Mcl1-Bid inh	Mcl1-Noxa inh	Mcl-1 Bim block	TNF necrop inh
O=C(COc1ccc(Cl)cc1Cl)Nc1c(-c2cccs2)nc2ccccn12	-72	1	24	52*	27	5
O=C1c2ccccc2C(=O)N1CCCCN(C(=O)c1cccc([N+](=O)[O-])c1)c1ccc(Cl)cc1	36	-1	54*	0	-1	-11
COC(=O)c1ccc(C)c(NC(=O)CCNC(=O)c2ccc([N+](=O)[O-])cc2)c1	-12	2	-11	15	46*	2
COc1ccc(-c2csc3ncn(-c4ccccc4)c(=O)c23)cc1OC	2	69	-10	6	-5	-3
CC1(C)CC(=O)C2=C(C1)Nc1ncnn1C2c1cccs1 (centres undefined)	3	0	-23	21	1	2
N#Cc1cccc(NC(=O)CN2C(=O)NC(Cc3ccccc3)C2=O)c1 (centres undefined)	-16	2	-11	6	x	10
Cc1ccccc1NC(=O)Cc1nnc(N)s1	20	2	-23	-12	x	2
CCCNC(=O)CSc1nnc(-c2ccccc2Br)n1-c1cccc(C(F)(F)F)c1	-25	-1	-21	22	-3	-2
COCCn1nnnc1C(c1ccc(O)c(OC)c1)N1CCc2ccccc2C1 (centres undefined)	7	2	-10	77*	-1	3
CCOC(=O)c1c(NC(=O)c2c(C(=O)O)cccc2[N+](=O)[O-])sc(C)c1C	-11	1	15	25	1	1
O=C(CCN1CCc2ccccc2C1)Nc1cccc(F)c1	-25	0	77*	16	-5	1
COc1ccc(C(=O)Nc2ccc(C3CC3(Cl)Cl)cc2)cc1 (centres undefined)	-34	11	-41	2	2	-1
C/C(=N\NC(=O)c1c(Cl)c(C)nn1C)c1cccc(NC(=O)COc2ccccc2)c1	40	1	60*	-65	4	-1
CNC(=O)CC1C(=O)N(c2ccc(OC)cc2)C(=S)N1NC(=O)c1cccc(F)c1 (centres undefined)	18	-1	99*	-3	x	1
COc1cc(-c2nc3ccccn3c2/N=C/c2cc(OC)c(O)cc2Cl)ccc1O	i	1	-46	57*	-3	-2
C=CCN1C(=O)C(CC(=O)Nc2ccccc2)N(Cc2ccccn2)C1=S (centres undefined)	-3	1	8	4	-1	0
C/C(=N\NC(=O)C1(C)CC1(Br)Br)c1ccc(NC(=O)c2ccc(C)o2)cc1 (centres undefined)	20	5	-10	4	-2	6
O=C(Nc1ccccc1C(F)(F)F)c1ncn[nH]1	-22	0	-29	-2	x	-1
Cc1ccc(OCC(=O)NC(=S)Nc2cccc(NC(=O)c3ccc(Cl)cc3Cl)c2)cc1	-5	2	63*	8	-4	-2
O=C(Nc1ccc(OC(F)F)c(Cl)c1)Nc1ccc2c(c1)OCO2	21	1	1	21	-5	0
O=c1cc(CO)oc(C(Nc2ccccn2)c2ccc(F)cc2)c1O (centres undefined)	-36	1	52*	62*	0	0
Cc1cc(C)c2cc3c(N)c(C(=O)N4CCOCC4)sc3nc2c1	-61	6	11	20	-2	2
Cc1sc(NC(=O)c2sc3nc4c(C)cccc4cc3c2N)c(C#N)c1C	-285	1	97*	96*	0	-1
CCOC(=O)c1csc(-c2snnc2C)n1	13	0	-9	14	x	0
O=S(=O)(c1ccc(N=C2NN=C(c3cc(F)ccc3F)CS2)cc1)N1CCOCC1	-68	6	-26	16	-6	-1
SMILES	Calpain2 inh	zVAD death inh	Mcl1-Bid inh	Mcl1-Noxa inh	Mcl-1 Bim block	TNF necrop inh
CC(C)Cn1ccc(=O)n(CC(C)C)c1=O	13	0	55*	-5	-10	2
O=C(NCc1cccs1)C1CCN(S(=O)(=O)c2cccc3nsnc23)CC1	10	0	-12	9	0	0
CCc1cccc(C)c1NC(=S)NCC1CCN(c2ccc(OC)cc2)C1 (centres undefined)	-26	-2	-31	48	0	-4
COc1ccccc1NC(=O)Nc1ccncc1	8	1	-13	21	0	-2
O=C(c1ccc([N+](=O)[O-])cc1)n1nc(-c2ccccc2)nc1NCc1ccccc1	7	48	-4	-11	0	-1
CCOCC(=O)Nc1nc2ccc(S(C)(=O)=O)cc2s1	12	0	3	7	-4	5
CCCOc1ccc(CNCCCOCC)cc1OC	10	0	19	28	0	1
O=C(/C=C\c1ccco1)c1ccc(NC(=O)c2ccco2)cc1	-158	9	-86	76*	0	1
Cc1cc(-c2csc(NCc3ccccc3)n2)c(C)n1C	-75	4	4	69*	2	1
O=C(/C=C/c1cn(CC(O)CN2CCOCC2)c2ccccc12)c1cccs1 (centres undefined)	8	-1	46	-28	x	2
COc1ccc(N2CCN(c3cnc4ccccc4n3)CC2)cc1	1	1	-16	59*	3	2
C/C(=N\NC(=O)COc1ccc(C#N)cc1)c1ccccc1OC(F)F	15	3	-13	-1	49*	4
Cc1cccc(OCCCSc2nc3ccc(C)cc3[nH]2)c1	71*	1	12	30	-8	-2
Cc1ccc(Cc2ccc(C(=O)NNC(N)=S)o2)cc1	-16	5	-81	-12	-3	1
O=C(N/N=C/c1ccc2c(c1)OCO2)c1ccc2c(c1)OCCO2	-23	0	2	-5	-2	-9
O=C(Nc1ccccc1C(=O)O)c1cccc(NC(=O)c2ccc(Br)o2)c1	51*	0	16	36	-2	-1
Cc1ccc(-n2sc3ccccc3c2=O)cc1S(=O)(=O)N1CCCCC1	-30	-1	-12	54*	-1	-9
O=C(CC1Sc2ccccc2NC1=O)OCc1cc(=O)oc2cc(O)ccc12 (centres undefined)	-485	0	-96	95*	-2	0
CCc1cc(C(N)=S)ccn1	-1	x	-8	53*	-1	x
O=C(NCc1cccnc1)c1ccc(-c2ccc(Cl)cc2)o1	-66	7	-33	9	-3	1
